Measurements as given in PubChem BioAssay AID1159580 (chemical genetic matrix, 2015).
The whole screen tested about 5,500 compounds, of which about 2,000 (36%) were called active. Inconclusive results (about 18%) are left out. Cut-off read from the data, not from the text of the source: active = normalized growth mostly below about 0.91 (no sharp cut-off); inconclusive = no clear call, values can overlap the other calls; inactive = mostly above about 0.92. This is one part of the list.

Experiment: chemical genetic growth profiling, strain panel (AID 1159580);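 note: tested at 20 µM; growth read once vehicle control cultures reached saturation at 30 °C; 1 = growth at the plate median or of vehicle wells; lower values mean less growth of the strain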
Settings: S. cerevisiae deletion strains, growth OD

Measured: normalized growth

O=C1NC(c2cccc([N+](=O)[O-])c2)=CCN1c1ccccc1O
inactive: locus YAL013W, strain DEP1, active compounds read low 0.998 | locus YAL040C, strain CLN3, active compounds read low 0.994 | locus YCL061C, strain MRC1 (second series), active compounds read low 1.01 | locus YDR363W, strain ESC2, active compounds read low 1.01 | locus YER002W, strain NOP16, active compounds read low 1 | locus YGR078C, strain PAC10, active compounds read low 1.02 | locus YJR075W, strain HOC1, active compounds read low 1.01 | locus YMR263W, strain SAP30, active compounds read low 1 | locus YMR307W, strain GAS1, active compounds read low 1 | locus YNL153C, strain GIM3, active compounds read low 1.05 | locus YNL175C, strain NOP13, active compounds read low 1 | locus YNL197C, strain WHI3, active compounds read low 1.01 | locus YNL224C, strain SQS1, active compounds read low 0.995 | locus YNL322C, strain KRE1, active compounds read low 0.998 | locus YOR083W, strain WHI5 (second series), active compounds read low 1.01
